PubChem BioAssay AID488969 (Vanderbilt High Throughput Screening Facility, 2010)
Over roughly 110,000 compounds, “z-score” has its median near -0.1; the highest 2% begin near 2. This excerpt belongs to a sample that is enriched for the highest values. Calls of active or inactive are those of the source.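 How the source made its calls: active means z-score in the third read window above 3 or below -3; inactive means the rest.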

The compounds below were run against Metabotropic glutamate receptor 8 (Rattus norvegicus) (UniProt P70579) (assay: rat mGluR8 modulators via GIRK flux, primary screen, cell-based, thallium flux, HTS (AID 488969)). Conditions: HEK293 rat mGluR8, GIRK (G protein-gated inwardly rectifying potassium channel) thallium flux, FluoZin2; at 10 µM; stronger effect = higher value.
Sequence of Metabotropic glutamate receptor 8 (Rattus norvegicus) (P70579 whole entry, looked up): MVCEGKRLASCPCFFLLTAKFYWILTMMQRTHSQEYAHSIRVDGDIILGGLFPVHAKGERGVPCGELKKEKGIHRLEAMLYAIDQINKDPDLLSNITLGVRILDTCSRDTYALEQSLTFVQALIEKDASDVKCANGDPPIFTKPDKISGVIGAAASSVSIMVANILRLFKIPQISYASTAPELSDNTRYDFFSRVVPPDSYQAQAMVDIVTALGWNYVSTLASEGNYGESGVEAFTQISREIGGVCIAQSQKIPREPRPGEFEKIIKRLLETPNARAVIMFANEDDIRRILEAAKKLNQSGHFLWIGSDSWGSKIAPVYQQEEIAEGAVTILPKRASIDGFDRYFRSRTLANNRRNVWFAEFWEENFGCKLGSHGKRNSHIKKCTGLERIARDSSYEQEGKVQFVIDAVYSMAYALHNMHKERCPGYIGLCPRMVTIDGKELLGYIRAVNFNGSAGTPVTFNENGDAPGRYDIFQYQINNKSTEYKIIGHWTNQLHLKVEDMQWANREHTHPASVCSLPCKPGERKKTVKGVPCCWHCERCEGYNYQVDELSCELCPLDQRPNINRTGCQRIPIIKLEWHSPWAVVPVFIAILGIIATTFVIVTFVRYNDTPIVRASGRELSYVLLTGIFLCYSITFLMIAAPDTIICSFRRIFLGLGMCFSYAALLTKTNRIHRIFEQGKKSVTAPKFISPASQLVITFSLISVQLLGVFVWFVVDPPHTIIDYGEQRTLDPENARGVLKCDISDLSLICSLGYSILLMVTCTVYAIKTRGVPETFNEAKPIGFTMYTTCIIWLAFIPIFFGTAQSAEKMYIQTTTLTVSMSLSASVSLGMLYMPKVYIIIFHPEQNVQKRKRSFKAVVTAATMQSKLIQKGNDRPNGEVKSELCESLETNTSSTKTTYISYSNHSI

Going from `Oc1ccc(C2NCc3ccccc3-n3cccc32)cc1Cl` (stereo not drawn) to `COc1cc(C2NCc3ccccc3-n3cccc32)ccc1O` (stereo not drawn), the z-score falls from 1.68 to 1.55.

First: c1ccc(C2NCc3ccccc3-n3cccc32)cc1 (stereo not drawn)
Second: COc1ccc(C2NCc3ccccc3-n3cccc32)cc1 (stereo not drawn)
The z-score of the first is lower: -0.239 for the first, 2.1 for the second.

First: Cc1nn(C2CCOC(C)(C)C2)c2c1C(c1ccc(OC(C)C)cc1)SCC(=O)N2 (stereo not drawn)
Second: CC(=O)N1CC(=O)Nc2ccc(Cl)cc2C1c1ccc(F)cc1 (stereo not drawn)
The z-score of the first is lower: -0.843 for the first, -0.284 for the second.

Compared with `Cn1c(O)c(C=NCc2ccco2)c(=O)n(C)c1=O`, `CCC(=NCc1ccc(F)cc1)c1c(O)n(C)c(=O)n(C)c1=O` is lower in z-score: -0.19 for the first, -0.274 for the second.

Going from `CCC(CC)C1C(C#N)=C(N)Oc2c1c(=O)oc1ccccc21` (stereo not drawn) to `C=CCOC(=O)C1=C(C)OC(N)=C(C(=O)OCC)C12C(=O)N(CC(N)=O)c1ccccc12` (stereo not drawn), the z-score falls from -0.103 to -0.605.

Compared with `O=C(COc1ccc(Cl)cc1)N1CCN(C/C=C/c2ccccc2)CC1`, `O=C(COc1ccccc1)N1CCN(C/C=C/c2ccccc2)CC1` is higher in z-score: -0.0408 for the first, 0.702 for the second.

Compared with `CC12CCCCC1=[N+]([O-])CN2O` (stereo not drawn), `Cn1cccc1/C=C1\C(=O)NC(=O)N(CCC2=CCCCC2)C1=O` is lower in z-score: 0.377 for the first, -0.117 for the second.

Going from `CCOc1ccc(CC2C(=O)NC(=O)N(c3ccc(CC)cc3)C2=O)cc1` (stereo not drawn) to `CCc1ccc(N2C(=O)NC(=O)C(Cc3ccc(OC)cc3OC)C2=O)cc1` (stereo not drawn), the z-score falls from -0.531 to -0.562.

First: CCOC(=O)c1c(C)n(CCN2CCN(C)CC2)c2ccc(OC)cc12
Second: CCOC(=O)c1c(C)n(CCOC)c2ccc(O)cc12
The z-score of the first is higher: 1.21 for the first, 0.821 for the second.

Going from `CCCCN1C(=N)C(CC)(CC)C(=O)NC1=O` to `CCCCN1C(=O)/C(=C/C=C/c2ccco2)C(=O)NC1=S`, the z-score rises from -0.0121 to 0.136.

Compared with `O=C(c1cc([N+](=O)[O-])ccc1N1CCNCC1)N1CCOCC1`, `N#Cc1ccc(N2CCNCC2)c(F)c1` is higher in z-score: -0.253 for the first, 0.268 for the second.

Going from `COc1cccc(-n2c(O)c(C=NCc3ccc4c(c3)OCO4)c(=O)[nH]c2=O)c1` to `N=Cc1c(O)n(-c2cccc(Cl)c2)c(=O)[nH]c1=O`, the z-score rises from -0.566 to 0.745.

Going from `Clc1cccc(N2CCNCC2)c1Cl` to `N#Cc1cc(F)c(N2CCNCC2)cc1Cl`, the z-score rises from 0.654 to 2.17.

Compared with `CCCNS(=O)(=O)c1ccc(OCC(=O)N2CCN(Cc3ccc4c(c3)OCO4)CC2)cc1`, `Cc1ccc(C(O)(C(=O)NNC(=O)CN2CCN(C)CC2)c2ccc(C)cc2)cc1` is higher in z-score: -0.266 for the first, -0.00637 for the second.

Going from `Cc1cc(C(=O)N2CCC3(CC2)OCCO3)cs1` to `O=C(CN1CCOCC1)c1cccc2ccccc12`, the z-score falls from 0.652 to -0.17.

First: CN(C)CC1CSCCC1(O)c1ccccc1 (stereo not drawn)
Second: OC12Oc3ccccc3C=C1N1CCC2CC1 (stereo not drawn)
The z-score of the first is lower: 0.409 for the first, 2.17 for the second.

First: CC(C)OC12Oc3ccccc3C=C1N1CCC2CC1 (stereo not drawn)
Second: C=C1N2CCC(CC2)C1(O)c1ccc(C)cc1 (stereo not drawn)
The z-score of the first is higher: 1.77 for the first, -0.123 for the second.

Going from `CCC(C)N1C(=O)/C(=C\c2ccc(N3CCCCCC3)cc2)C(=O)NC1=S` (stereo not drawn) to `CCC(C)N1C(=O)/C(=C/c2ccc3c(c2)CCN3CCCCl)C(=O)NC1=S` (stereo not drawn), the z-score rises from -0.384 to -0.358.

Compared with `CC(C)CN(CC(C)C)c1ccc(C=C2C(=O)NC(=S)NC2=O)cc1[N+](=O)[O-]`, `Cc1cc(C=C2C(=O)NC(=S)NC2=O)c(C)n1-c1ccc2c(c1)OCO2` is lower in z-score: 2.35 for the first, -0.495 for the second.

Compared with `O=C(O)C1(c2ccc(Cl)cc2)CCC1`, `O=C1C2CCCN2C(c2ccc(Cl)cc2)N1c1ccccn1` (stereo not drawn) is higher in z-score: -0.279 for the first, 2.77 for the second.

Compared with `CN(C)P1(N(C)C)=Nc2c(c(N)nn2C)C(c2ccccc2)=N1`, `CSCc1nnc2n1-c1ccc(Cl)cc1C(c1ccccc1)=NC2` is lower in z-score: 1.2 for the first, -0.724 for the second.

First: COc1ccc(CC2C(=O)NC(=O)N(c3ccccc3)C2=O)c(OC)c1 (stereo not drawn)
Second: COc1ccccc1C1=NCc2nnc(C)n2-c2ccc(Cl)cc21
The z-score of the first is higher: 0.821 for the first, 0.478 for the second.

First: Cc1ccc(-n2c(/C=C/c3ccc4c(c3)OCO4)nc3ccccc3c2=O)cc1
Second: COc1ccc(C2NCc3ccc4c(c3-n3cccc32)OCO4)cc1O (stereo not drawn)
The z-score of the first is lower: -0.143 for the first, 2.45 for the second.

Compared with `CCOP(=O)(OCC)C(C)(C)NC(=O)C(Cl)(Cl)Cl`, `CCOC(C(=O)OCCC[N+](C)(CC)CC)(c1ccccc1)c1ccccc1` is higher in z-score: 0.176 for the first, 0.315 for the second.

Going from `CC12CN3CC(C)(CN(C1)C3c1ccco1)C2=O` (stereo not drawn) to `CCN1C(=O)C(=C/C=C/c2ccco2)C(=O)N(CC)C1=S`, the z-score falls from 0.289 to -0.628.

Compared with `Clc1ccc2c(c1)C(c1ccccc1Cl)=NCc1nncn1-2`, `CCS(=O)(=O)NCc1nnc2n1-c1ccc(Cl)cc1C(c1ccccc1)=NC2` is lower in z-score: 1.46 for the first, -0.148 for the second.

Compared with `CN1CCN(Cc2nnc3n2-c2ccc(Cl)cc2C(c2ccccc2)=NC3)CC1`, `Clc1ccc2c(c1)C(c1ccccc1Cl)=NCc1nnc(N3CCN(CCSc4ccccc4)CC3)n1-2` is lower in z-score: -0.238 for the first, -0.487 for the second.

Compared with `Cc1ccc(N(C)C(=O)Oc2ccc(C(=O)c3ccc(Cl)cc3)cc2)cc1`, `CCN(CC)c1ccc(N=Cc2c(O)n(-c3ccc(Cl)cc3)c(=O)[nH]c2=O)cc1` is lower in z-score: 0.23 for the first, 0.126 for the second.

Compared with `CCN1CCN(c2nc3c(c(=O)[nH]2)CCCC3)CC1`, `Cc1cccc(N2C(=O)NC(=O)/C(=C\c3cc(C)n(-c4sc5c(c4C#N)CCCC5)c3C)C2=O)c1C` is higher in z-score: -0.0782 for the first, 0.0132 for the second.

First: CC(C)N(CC(O)c1cccc([N+](=O)[O-])c1)C(C)C (stereo not drawn)
Second: CCOc1cc(C2NCc3ccccc3-n3cccc32)ccc1O (stereo not drawn)
The z-score of the first is lower: -0.309 for the first, 1.71 for the second.

Going from `Cc1[nH]c2ccccc2c1CCCNC1CCCCC1` to `c1ccc2c(CNC3CCCCCC3)c[nH]c2c1`, the z-score falls from 0.385 to -0.0434.

First: COC(=O)C(O)(c1ccc(N=Cc2ccccc2O)c(C)c1)C(F)(F)F (stereo not drawn)
Second: O=C1C2CCCN2C(c2ccc(Cl)c(Cl)c2)N1c1ccccn1 (stereo not drawn)
The z-score of the first is higher: 0.286 for the first, -0.0899 for the second.

With `O=C1C2CCCN2C(c2cccc(Cl)c2)N1c1ccccn1` (stereo not drawn) the z-score was -0.498.

For `O=C(Cc1ccccc1)N1CCN(C/C=C/c2ccccc2)CC1`, the z-score was 3.68 (active).
`CCCCn1c(C)c(C(=O)OCC)c2c(CN3CCOCC3)c(O)ccc21` was tested, and the z-score was 4.12 (active).
For `COc1ccc(CC2C(=O)NC(=O)NC2=O)c(OC)c1`, the z-score was 13.6 (active).
For `Cc1ccccc1C1=NCC(=S)Nc2ccc(Cl)cc21`, the z-score was 4.39 (active).
`S=C1CN=C(c2ccccc2Cl)c2cc(Cl)ccc2N1` was tested, and the z-score was 14.6 (active).
`S=C1CN=C(c2ccccc2)c2cc(Cl)ccc2N1` was tested, and the z-score was 4.29 (active).
In the case of `c1ccc2c(CNC3CCCCC3)c[nH]c2c1`, the z-score is reported as 4.16 (active).
For `CC(C)N1C(=O)/C(=C/C=C/c2ccco2)C(=O)N(Cc2ccco2)C1=O`, the z-score was 6.08 (active).
